# Results as given in the supplement of paper PMC10720658.
# ± gives the standard deviation of the averaged measurements.
# Tested on: AEK1 (Tb927.3.2440)
# Experiment: percent reduction in TR-FRET probe signal relative to DMSO control; higher = stronger displacement of ATP-site probe (binding)
# Details: 1 µM; incubation time 1 h
row,SMILES,percent reduction in TR-FRET probe signal
1,COc1ccc(C(=O)Nc2sc3c(c2C(N)=O)CCCC3)cc1OC,1.85 ± 1.5%
2,Nc1nc(Nc2ccc(S(N)(=O)=O)cc2)nn1C(=O)c1c(F)cccc1F,27.8 ± 16%
3,Cc1cc(Nc2ncc(Cl)c(Nc3ccccc3S(=O)(=O)C(C)C)n2)c(OC(C)C)cc1C1CCNCC1,-7.62 ± 8.9%
4,Cn1c(Nc2ccc(C(F)(F)F)cc2)nc2cc(Oc3ccnc(-c4ncc(C(F)(F)F)[nH]4)c3)ccc21,34 ± 20%
5,COc1cc2ncnc(Nc3ccc(F)c(Cl)c3)c2cc1NC(=O)/C=C/CN1CCCCC1,-9.62 ± 5%
6,CCc1cc(Nc2nccc(-c3c(-c4ccc(OC)c(C(=O)Nc5c(F)cccc5F)c4)nc4ccccn34)n2)c(OC)cc1N1CCC(N2CCN(S(C)(=O)=O)CC2)CC1,-12.2 ± 12%
7,O=C(NOCC(O)CO)c1cc(Br)c(F)c(F)c1Nc1ccc(I)cc1F (configuration not stated),-4.38 ± 12%
8,Cc1nc(Nc2n[nH]c3c2CN(C(=O)N[C@H](CN(C)C)c2ccccc2)C3(C)C)c2sccc2n1,61.8 ± 9.6%
9,CN1CCN(Cc2ccc(-c3cnc4[nH]cc(-c5ccc6[nH]ccc6c5)c4c3)cc2)CC1,11.2 ± 7.5%
10,Cc1cnc(Nc2ccc(OCCN3CCCC3)cc2)nc1Nc1cccc(S(=O)(=O)NC(C)(C)C)c1,31.6 ± 15%
11,Cl.N=C(N)NC(=N)NCCc1ccccc1 [Phenformin HCl],12.1 ± 8.3%
12,CC1(C)CNc2cc(NC(=O)c3cccnc3NCc3ccncc3)ccc21.O=P(O)(O)O.O=P(O)(O)O [Motesanib Diphosphate (AMG-706)],2.79 ± 7.6%
